An excerpt weighted towards active compounds, which were near 19% of everything screened.
DT40 TDP1 no CPT – qHTS for Inhibitors of human tyrosyl-DNA phosphodiesterase 1 (TDP1): qHTS in cells in absence of CPT | DT40 Tdp1-/- hTDP1 cells, no CPT, ATP luminescence, 48 h | Potency, µM (series often up to 46.2 µM), for the others: at the top dose activity change, negative = growth inhibition, hits mostly inhibitors | 420,000 compounds, 15% hits | AID 686978, 2013; further: potency means the concentration at half of the fitted maximal effect; nearly all actives have a fitted effect of over 55% in size
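Chicken DT40 Tdp1-/- cells stably complemented with human TDP1 were seeded at 400 cells/well with DMSO in place of 20 nM camptothecin. After compound pinning, cells grew at least 48 hr at 37 °C; viability read by CellTiter-Glo luminescence.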
TDP1 cell CPT – qHTS for Inhibitors of human tyrosyl-DNA phosphodiesterase 1 (TDP1): qHTS in cells in presence of CPT. 420,000 compounds, 12% hits. chicken DT40 Tdp1-/-;hTDP1 cells + 20 nM CPT, ATP luminescence, 48 h. Potency, µM (highest dose often 46.2 µM), without a hit: at the highest dose activity change, negative = growth inhibition, actives largely listed as inhibitors. AID 686979, 2013; further: potency means the concentration at half of the fitted maximal effect; nearly all actives have a fitted effect of over 55% in size
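Chicken DT40 Tdp1-/- cells complemented with human TDP1, 400 cells/well, exposed to compounds plus 20 nM camptothecin for at least 48 h at 37 C; viability read as ATP content by CellTiter-Glo luminescence.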
Giardia kill – Small Molecules that selectively kill Giardia lamblia: qHTS. activity change, % at 7.66 µM, hits read low. AID 540267, 2011. 340,000 compounds, 0.15% hits. Giardia lamblia trophozoite viability; in the data active means activity change below about -80%; inconclusive means between about -30% and that limit;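 further: parasites exposed to compound for two days anaerobically before the ATP read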
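Trophozoite viability was measured as ATP-dependent luminescence, read 15-30 min after reagent addition. Before that, parasites at 100 cells/well were exposed to compounds for 48 h, anaerobically, at 37 deg C.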
IL1B secr inh – qHTS for Inhibitors of Inflammasome Signaling: IL-1-beta AlphaLISA Primary Screen. 360,000 compounds, 4.7% hits. AID 743279, 2014. THP-1 LPS/ATP IL-1B secretion, AlphaLISA, 16 h; active compounds read low. activity change, % at 57.5 µM; in the data active means activity change below about -50%; inconclusive means mostly about -30% to -49%
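Secreted IL-1B measured by AlphaLISA bead assay after 16 h compound exposure of THP-1 cells; compounds (final up to 57.5 uM) added 1 h before LPS (250 ng/mL) and ATP (1.25 mM) stimulation; lower signal means less secretion.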
ELG1 repair inh – qHTS screen for small molecules that inhibit ELG1-dependent DNA repair in human embryonic kidney (HEK293T) cells expressing luciferase-tagged ELG1; HEK293T ELG1-luciferase reporter, luminescence, 16 h; DNA damage induced by 5-fluorouridine; 330,000 compounds, 2.3% hits; AID 504467, 2011; Potency, µM (doses to about 46.1 µM), for the others: at the highest dose activity change, negative = inhibition, hits mostly inhibitors; further: potency means the concentration at half of the fitted maximal effect; nearly all actives have a fitted effect of over 55% in size
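Reporter activity after DNA damage by 5-fluorouridine is monitored. Compound-treated cells incubate 16 hr at 37 °C, then ONE-Glo is added for 30 min before luminescence reading.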
TDP1 inh – qHTS Assay for Inhibitors of Tyrosyl-DNA Phosphodiesterase (TDP1) | Tyrosyl-DNA phosphodiesterase 1 (Homo sapiens), Q9NUW8 | recombinant TDP1, AlphaScreen DNA substrate cleavage | Potency, µM (highest dose often 130 µM), inactives show at the top dose activity change, negative = inhibition, hits mostly inhibitors | 350,000 compounds, 0.28% hits | AID 485290, 2010; further: potency means the concentration at half of the fitted maximal effect; nearly all actives have a fitted effect of over 40% in size
Target sequence (Q9NUW8 whole entry, looked up): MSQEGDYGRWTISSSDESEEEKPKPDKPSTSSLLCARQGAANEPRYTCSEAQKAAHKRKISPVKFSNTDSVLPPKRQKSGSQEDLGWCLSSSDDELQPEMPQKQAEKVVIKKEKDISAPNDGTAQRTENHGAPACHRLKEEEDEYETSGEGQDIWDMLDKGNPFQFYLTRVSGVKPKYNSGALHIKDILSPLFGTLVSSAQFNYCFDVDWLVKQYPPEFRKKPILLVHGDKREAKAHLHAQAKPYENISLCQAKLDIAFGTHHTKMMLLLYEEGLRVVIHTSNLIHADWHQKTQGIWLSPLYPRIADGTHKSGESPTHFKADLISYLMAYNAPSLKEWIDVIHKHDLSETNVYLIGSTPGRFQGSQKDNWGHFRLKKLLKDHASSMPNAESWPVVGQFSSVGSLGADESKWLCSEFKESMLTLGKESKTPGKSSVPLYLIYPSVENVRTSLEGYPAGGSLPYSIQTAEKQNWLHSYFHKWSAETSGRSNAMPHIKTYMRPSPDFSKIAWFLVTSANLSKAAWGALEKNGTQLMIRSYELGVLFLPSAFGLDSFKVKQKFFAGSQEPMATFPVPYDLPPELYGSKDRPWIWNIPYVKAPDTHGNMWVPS
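Steps: enzyme plus compound, 15 min RT; add biotin/phosphotyrosine-FITC oligonucleotide (15 nM final), react 5 min; add donor/acceptor beads (10 ug/ml final), 10 min; read AlphaScreen. Tdp1 at 1 nM final.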
Numbers without * were called inactive; ? = inconclusive; . = not tested or not shown; [ ] = another dose, or the depositor's remark. Unless noted, the call rests on the fitted dose curve; in most records, active means well fitted curve in the direction sought with a large enough effect; inconclusive means small, poorly fitted or top-dose-only effect, or another doubt; inactive means no such curve, though single readings can be large; an effect the other way counts as inactive or inconclusive. On the % scale 0 is the no-effect control and ±100 the full control effect.

SMILES	DT40 TDP1 no CPT	TDP1 cell CPT	Giardia kill	IL1B secr inh	ELG1 repair inh	TDP1 inh
Cc1cccc2c1NC(=O)C21N2CCCC2C(C(=O)c2ccc3ccccc3c2)C12C(=O)Nc1ccccc12 (stereo unspecified)	26µM*	?	6	-18	-4%	10%
NS(=O)(=O)c1ccc(NC(=O)c2cccc3cc4ccccc4nc23)cc1	5.2µM*	5.8µM*	28	?	.	.
CC(C)CC(NC(N)=O)C(=O)Nc1ccc(Oc2ccccc2)cc1 (stereo unspecified)	-6%	4%	5	-28	?	3%
O=C(NN1CCCCC1)NN1CCCCC1	-12%	-30%	.	38	.	.
Cc1c(O)cc2c(c1O)C(=O)CC(c1ccccc1)O2 (stereo unspecified)	5.8µM*	5.8µM*	14	63	4%	.
COc1ccccc1-c1ccnc(-n2ncc(C(=O)NC(c3cccnc3)C(F)(F)F)c2C)n1 (stereo unspecified)	?	-5%[9.04 µM]	.	.	.	.
O=C(O)c1ccc(/C=N/Nc2ccc(Cl)nn2)cc1	-8%	?	8	5	28%	7%
CNS(=O)(=O)c1ccc(NC(=O)c2ccoc2C)cc1	-26%	-2%	10	-8	?	0%
O=C(NC(c1ccc(F)cc1)c1ccc2ccccc2n1)C1CCN(CCOc2ccc(Cl)cc2)CC1 (stereo unspecified)	21µM*	21µM*	.	-27	.	.
CS(=O)(=O)N(CC(=O)N1CCN(c2cccc(Cl)c2)CC1)c1cccc(F)c1	16µM*	?	-17	-18	-6%	1%
COc1ccc(-n2c(=O)c3c4c(sc3n(CC(N)=O)c2=O)CCCCC4)cc1	-8%	-11%	1	-8	-12%	3%
Cc1ccc(S(=O)(=O)CCC(=O)Nc2nnc(-c3cccs3)o2)cc1	16µM*	?	-20	-61*	15%	.
CNC(=O)CN(CCN(CCN(CC(=O)[O-])CC(=O)NC)CC(=O)[O-])CC(=O)[O-].O.[Gd+3]	2%	-1%	.	.	.	.
C/C(=C/C(=O)Nc1cccc(F)c1)N1CCCC1	-3%	19%	-6	0	8%	2%
Cc1ccc2[nH]c(C(=O)O)c(NC(=O)CN3CCN(c4cccc(C)c4C)CC3)c2c1	23µM*	?	-1	45	-5%	1%
Cc1ccc(S(=O)(=O)CCC(=O)OC(C)c2nnc(-c3cccs3)o2)cc1 (stereo unspecified)	-7%	-7%	2	8	0%	1%
Cc1ccc(Cc2c(-c3ccc(C#N)cc3)nc3c4ccccc4ccn23)cc1	?	?	.	3	.	.
CCCCn1c(=O)[nH]c(=O)c2c1nc(-c1ccc(-c3ccccc3Br)o1)n2CCOC	?	?	-4	12	2.6µM*	-2%
COc1cc([N+](=O)[O-])ccc1NC(=O)CC1SC(=Nc2ccc(F)cc2)N(CCC2=CCCCC2)C1=O (stereo unspecified)	15µM*	16µM*	-13	-4	-7%	5%
O=C(O)c1cc(S(=O)(=O)N2CCN(S(=O)(=O)c3ccc4ccccc4c3)CC2)ccc1Br	15%	-4%	9	42	?	35µM*
O=C(CCC1CCCN(C(=O)c2cccc(F)c2)C1)N1CCN(c2ccccn2)CC1 (stereo unspecified)	-19%	-28%	-11	0	-13%	6%
CCc1cccc2c1NC(=O)C21N2CCCC2C(C(=O)c2ccc3ccccc3c2)C12C(=O)Nc1ccccc12 (stereo unspecified)	13µM*	18µM*	2	-105*	-7%	6%
O=C(NCc1ccccc1Cl)c1cnc(N2CCCCC2)c2ccccc12	?	18µM*	.	.	.	-3%
COC(=O)C1=C(C)N(Cc2ccccc2)C(=NCCc2cccnc2)N[C@H]1c1ccccc1	21µM*	12µM*	27	-58*	-14%	.
c1ccc2c(c1)OCC(c1csc3ncnc(N4CCCCC4)c13)O2 (stereo unspecified)	?	?	11	6	?	2%
SMILES	DT40 TDP1 no CPT	TDP1 cell CPT	Giardia kill	IL1B secr inh	ELG1 repair inh	TDP1 inh
CCn1c2cc(C)sc2c2cnn(Cc3ccccc3F)c(=O)c21	.	.	.	.	.	-8%
O=C(/C=C/c1ccc(F)cc1)NCCc1ccc2c(c1)OCCO2	-9%	-2%	16	10	-10%	4%
CSc1nc(N2CCN(C)CC2)c2c(c1C#N)CC(C)(C)OC2	-22%	1%	-1	.	8.2µM*	.
Cc1cccc2cc(CN(Cc3ccco3)C(=O)c3ccncc3)c(=O)[nH]c12	?	-17%	14	2	11µM*	11%
O=C(Cc1cccc(NC(=O)C2CCCN(C(=O)CCc3ccccc3)C2)c1)Nc1cccc(C(=O)N2CCCCC2)c1 (stereo unspecified)	21µM*	16µM*	?	-21	.	.
CC(C)c1ccc(-c2noc(SCC(=O)N3CCCCC3C)n2)cc1 (stereo unspecified)	15µM*	?	.	.	.	3%
C[C@H]1CN([C@@H](C)CO)C(=O)CCCn2nncc2CO[C@H]1CN(C)S(=O)(=O)c1ccc(Oc2ccccc2)cc1	12µM*	18µM*	.	20	.	.
CCCN(CCC)C(=O)Cn1c(=O)n(CCCCCC(=O)NCc2ccc3c(c2)OCO3)c(=O)c2sccc21	-16%	?	.	.	.	3%
CC(C)N1CCC1(C)C(=O)Nc1cccc(C#N)c1 (stereo unspecified)	0%	-1%	.	34	.	.
O=C(c1ccc(N2CCN(C(=O)c3ccccc3)CC2)cc1)c1cccc(F)c1	16µM*	?	-2	-77*	?	4%
CCOC(=O)C1(Cc2ccccc2)CCN(Cc2cnn(C(C)C)c2)CC1	-24%	15%	3	33	-18%	.
COc1ccc(Nc2nc(OC)nc(OC)n2)cc1	-5%	1%	13	3	?	.
CN(Cc1ccccc1)C(=O)c1ccc(Nc2nc(C(N)Cc3ccc(C(F)(F)F)cc3)cs2)nc1 (stereo unspecified)	12µM*	12µM*	.	-105*	.	.
OCc1nc2ccccc2[nH]1	-8%	-1%	.	.	.	.
CC1CCN(CCOCCOc2ccc(Cl)cc2Br)CC1	21µM*	13µM*	9	?	-2%	-3%
c1nc(N2CCOCC2)c2cc(-c3ccoc3)ccc2n1	?	8.2µM*	.	.	.	.
Cc1nc(Nc2ccc(C(=O)O)cc2)nc(Nc2ccc(C(=O)O)cc2)c1[N+](=O)[O-]	6%	-7%	-21	-3	5%	.
Cc1[nH]n(-c2ccc([N+](=O)[O-])cc2)c(=O)c1C=NCCN1CCN(C(=O)c2ccccc2)CC1	10µM*	10µM*	-16	-6	3%	4%
COc1cc(OC)c2c(C)cc(=O)oc2c1C(CCN1CCOCC1)c1ccc(N(C)C)cc1 (stereo unspecified)	16µM*	5.2µM*	12	0	-10%	.
